Experiment [1] concerns Zika virus NS2B-NS3 protease. The experiment can be described thus: Primary screen GU AMC qHTS for Zika virus inhibitors (AID 1347154).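 Also: 0% = no-inhibitor control and -100% = no-enzyme control; nearly all actives have a fitted effect of over 70% in size.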 An outline of the steps:
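Unlinked Zika NS2B hydrophilic domain/NS3 protease domain noncovalent complex (25 nM final) in 10 mM Tris-HCl pH 8.0, 0.01% Tween 20, with AMC peptide substrate. Fluorescence (ex 340, em 450 nm) change over 15 min, room temperature; percent inhibition fitted to 4-parameter Hill equation.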

Experiment [2] concerns Zika virus NS2B-NS3 protease (linked construct). The experiment can be described thus: Confirmatory screen NINDS AMC qHTS for Zika virus inhibitors (AID 1347152). Also: nearly all actives have a fitted effect of over 70% in size. Also: potency is read from the fitted curve at half-maximal effect. Put shortly: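 Enzyme (1 nM, linked construct) was preincubated with compound for 15 minutes at room temperature in 10 mM Tris-HCl pH 8.0 with 0.01% Tween 20. Bz-Nle-Lys-Arg-Arg-AMC was then added to 10 microM, and AMC fluorescence was recorded immediately and after 15 minutes.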

Experiment [3] deals with Zika virus NS2B-NS3 protease (unlinked complex). The experiment can be described thus: Confirmatory screen GU AMC qHTS for Zika virus inhibitors (AID 1347153). Also: nearly all actives have a fitted effect of over 70% in size.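 As to Potency: enzyme at 25 nM with substrate at 10 µM below its Km of 18.3 µM; potency is read from the fitted curve at half-maximal effect.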 Put shortly:
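Compounds were preincubated 15 min at room temperature with 25 nM noncovalent NS2B-NS3 protease at pH 8.0; AMC substrate added at 10 microM and 15-min fluorescence gain (340/450 nm) converted to percent inhibition, fitted 4-parameter.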

A short description of experiment [4]: Tertiary RLuc qRT-PCR qHTS assay for Zika virus inhibitors (AID 1347169). Also: potency is read from the fitted curve at half-maximal effect; nearly all actives have a fitted effect of over 55% in size. An outline of the steps: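 Vero, 1,000 cells/well, o/n 37 C; cpd pinned in DMSO; ZIKV-RLuc Cambodian, MOI 1-2, 48-72 h 37 C; live-cell RLuc substrate, lum read at 1-1.5 h.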
(Real-time PCR tracks product formation cycle by cycle.)

Experiment [5] in a line: Confirmation and Secondary Assay for Modulators of Hemoglobin Beta Chain Splicing at IVS2 705 locus (AID 930).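 Also: HeLa cells stably expressing the EGFP-705 splicing reporter; GFP fluorescence per well restored by corrected splicing of the IVS2-705 intron in EGFP; series mostly up to about 46 µM; % of control where 0% means no effect.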 An outline of the steps:
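Secondary splice-site specificity test uses HeLa expressing CMV-driven EGFP interrupted by IVS2-705; cells were treated 2 days at 37C with 500 nM antisense PNA as positive control.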

The nature of experiment [6]: qHTS Assay for Lipid Storage Modulators (AID 1519; calls by dose curve; also: potency is read from the fitted curve at half-maximal effect). The settings on record: Drosophila S3 cells, BODIPY lipid droplet/cell ratio, laser cytometry, cells loaded with oleic acid. Put shortly: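 Cells seeded at 5,000 per well were treated with compounds over a concentration series and loaded with oleic acid (400 uM, as added). Lipid droplet fluorescence (488 nm excitation, 500-530 nm channel) was read by laser-scanning cytometry and normalized to 20 uM Triacsin C.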
For orientation: qHTS replaces the single test concentration by a dilution series.

The target of experiment [7] is Ubiquitin carboxyl-terminal hydrolase 1 (Homo sapiens) (UniProt O94782). Description: Inhibitors of USP1/UAF1: Pilot qHTS (AID 504865). Also: potency is read from the fitted curve at half-maximal effect; nearly all actives have a fitted effect of over 35% in size. An outline of the steps: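 In 50mM HEPES pH 7.8 containing 0.5mM EDTA, 1mM TCEP, 0.1 mg/ml BSA and 0.01% Tween-20, 1nM USP1/UAF1 is exposed to compound for 15 min, then Ub-Rho (150nM final) is added and fluorescence is read over time.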
Sequence of Ubiquitin carboxyl-terminal hydrolase 1 (Homo sapiens) (O94782 whole entry, looked up): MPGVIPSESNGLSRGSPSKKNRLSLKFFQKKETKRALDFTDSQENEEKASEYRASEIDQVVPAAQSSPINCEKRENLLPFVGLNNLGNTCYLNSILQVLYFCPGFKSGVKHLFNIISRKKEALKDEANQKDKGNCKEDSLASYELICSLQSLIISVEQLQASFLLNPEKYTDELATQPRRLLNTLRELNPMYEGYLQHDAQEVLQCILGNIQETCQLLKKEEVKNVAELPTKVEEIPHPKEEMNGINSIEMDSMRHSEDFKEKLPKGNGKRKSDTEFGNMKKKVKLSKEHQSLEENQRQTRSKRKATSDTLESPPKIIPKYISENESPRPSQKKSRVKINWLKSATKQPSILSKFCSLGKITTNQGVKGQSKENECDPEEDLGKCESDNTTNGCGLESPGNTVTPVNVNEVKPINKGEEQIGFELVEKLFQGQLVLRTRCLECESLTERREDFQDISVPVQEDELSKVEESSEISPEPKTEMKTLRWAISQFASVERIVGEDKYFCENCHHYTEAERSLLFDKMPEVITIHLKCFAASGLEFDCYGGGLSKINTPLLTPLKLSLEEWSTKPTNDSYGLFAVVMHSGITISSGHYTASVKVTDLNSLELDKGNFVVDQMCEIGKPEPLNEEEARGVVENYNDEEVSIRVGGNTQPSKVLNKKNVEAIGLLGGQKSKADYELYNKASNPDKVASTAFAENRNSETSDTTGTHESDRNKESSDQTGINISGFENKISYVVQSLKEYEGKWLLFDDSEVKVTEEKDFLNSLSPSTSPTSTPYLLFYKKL

The nature of experiment [8]: Confirmatory screen NINDS Rhodamine qHTS for Zika virus inhibitors (AID 1347161). Also: potency is read from the fitted curve at half-maximal effect; nearly all actives have a fitted effect of over 60% in size. Put shortly: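 Purified NS2B-NS3 protease with the NS2B hydrophilic domain joined by a flexible linker (25 nM) in 10 mM Tris-HCl pH 8.0, 0.01% Tween 20, preincubated 15 min at RT with compound; Rhodamine110 peptide substrate 1.5 µM; fluorescence change over 15 min; 4-parameter Hill fit.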

The test system of experiment [9] is Zika virus NS2B-NS3 protease (linked construct). Description: 384 well plate NINDS Rhodamine confirmatory qHTS for Zika virus inhibitors (AID 1347164).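 Also: fluorescence from protease cleavage of Ac-LKRR-rhodamine 110 substrate; potency is read from the fitted curve at half-maximal effect; nearly all actives have a fitted effect of over 65% in size.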 An outline of the steps:
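Enzyme (final 5/30/60 nM) + cpd (DMSO), ~15 min; add Ac-LKRR-Rd 10 microM final; 25 min RT, dark; FI ex 485/em 538; normalized to no-enzyme, no-inhibitor ctrls; aprotinin intraplate ctrl.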

Experiment [10] is described as follows: Vero cells viability qHTS for Zika virus inhibitors (AID 1347167). Also: % is scaled to controls: 0 for no effect and ±100 for the full control effect. Put shortly:
(§1)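 Counter-screen for cytotoxicity of hits from NS2B-NS3 protease qHTS. Overnight-attached cells (2.5 x 10^5 cells/mL, DMEM/4% FBS) were dosed in titration, incubated 24 to 48 hours, then assayed by CellTiter Glo.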

A short description of experiment [11]: HepG2 cells viability qHTS for Zika virus inhibitors (AID 1347168). Also: % is scaled to controls: 0 for no effect and ±100 for the full control effect. Put shortly: as §1
Experiment [12] can be described thus: Primary qHTS for small molecule stabilizers of the endoplasmic reticulum resident proteome: Secreted ER Calcium Modulated Protein (SERCaMP) assay (AID 1508630). Also: % is scaled to controls: 0 for no effect and ±100 for the full control effect. An outline of the steps: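 GLuc-SERCaMP-expressing SH-SY5Y cells, pretreated 16 h with compound, are challenged with thapsigargin to empty ER calcium stores; after 4 h, coelenterazine is added directly to the medium and luminescence is imaged.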

For experiment [13], the target named is Cytochrome P450 2D6 (Homo sapiens) (UniProt P10635). Description: Cytochrome P450 family 2 subfamily D member 6 (CYP2D6) small molecule antagonists: luciferase biochemical (cell-free) qHTS assay (AID 1645840; active = well fitted curve in the direction sought with a large enough effect in the repeat runs; an effect the other way counts as inactive or inconclusive; also: potency is read from the fitted curve at half-maximal effect; nearly all actives have a fitted effect of over 55% in size). An outline of the steps:
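P450-Glo luminescent screen: recombinant CYP2D6 enzyme–proluciferin substrate mix preincubated with compound 10 min at room temperature, then NADPH regeneration added for 1 h at room temperature. Detection reagent added for 20 min; luciferin light read as relative luminescence units.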

Experiment [14] addresses Cytochrome P450 2C9 (Homo sapiens) (UniProt P11712). Description: Cytochrome P450 family 2 subfamily C member 9 (CYP2C9) small molecule antagonists: luciferase biochemical (cell-free) qHTS assay (AID 1645842; active = well fitted curve in the direction sought with a large enough effect in the repeat runs; an effect the other way counts as inactive or inconclusive; also: potency is read from the fitted curve at half-maximal effect; nearly all actives have a fitted effect of over 55% in size). An outline of the steps: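 Luminescence, after 20 min with luciferin detection reagent, reflected CYP2C9 turnover during a 1 h NADPH-driven reaction at 37C. Enzyme-substrate mix contained 0.4% bovine serum albumin and was preincubated with compound 10 min at room temperature.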

In experiment [15] the target is Rap guanine nucleotide exchange factor 3 (Homo sapiens) (UniProt O95398). The experiment can be described thus: Confirmatory qHTS for agonist of cAMP-regulated guanine nucleotide exchange factor 3 (EPAC1) (AID 1645881).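 Also: EPAC1 catalysed release of BODIPY-GDP from Rap1B seen as fluorescence loss; 100% = effect of cAMP agonist control; nearly all actives have a fitted effect of over 75% in size.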
Sequence of Rap guanine nucleotide exchange factor 3 (Homo sapiens) (O95398 whole entry, looked up): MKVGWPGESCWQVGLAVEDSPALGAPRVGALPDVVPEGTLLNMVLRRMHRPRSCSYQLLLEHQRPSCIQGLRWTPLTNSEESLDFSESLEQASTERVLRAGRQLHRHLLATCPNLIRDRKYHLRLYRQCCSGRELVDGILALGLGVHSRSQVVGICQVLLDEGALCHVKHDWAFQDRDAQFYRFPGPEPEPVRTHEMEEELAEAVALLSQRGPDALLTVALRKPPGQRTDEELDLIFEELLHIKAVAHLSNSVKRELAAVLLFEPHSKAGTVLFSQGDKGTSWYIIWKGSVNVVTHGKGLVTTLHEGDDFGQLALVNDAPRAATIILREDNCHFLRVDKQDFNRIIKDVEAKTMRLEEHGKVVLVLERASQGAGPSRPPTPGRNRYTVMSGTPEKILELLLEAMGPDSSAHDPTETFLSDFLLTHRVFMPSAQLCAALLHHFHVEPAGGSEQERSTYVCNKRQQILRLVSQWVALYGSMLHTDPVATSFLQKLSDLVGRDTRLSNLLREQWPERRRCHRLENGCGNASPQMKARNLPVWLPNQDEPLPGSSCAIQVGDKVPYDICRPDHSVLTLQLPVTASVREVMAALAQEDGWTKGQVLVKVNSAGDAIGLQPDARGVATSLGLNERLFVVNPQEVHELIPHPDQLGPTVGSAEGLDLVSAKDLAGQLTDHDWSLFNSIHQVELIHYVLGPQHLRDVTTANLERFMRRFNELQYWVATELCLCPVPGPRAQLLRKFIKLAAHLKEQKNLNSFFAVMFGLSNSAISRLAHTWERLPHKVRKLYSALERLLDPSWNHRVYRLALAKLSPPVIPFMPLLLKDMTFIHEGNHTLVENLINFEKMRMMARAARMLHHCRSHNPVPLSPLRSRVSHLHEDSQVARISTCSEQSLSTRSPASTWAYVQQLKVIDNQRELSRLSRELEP
Experiment [16] addresses Rap guanine nucleotide exchange factor 4 (Homo sapiens) (UniProt Q8WZA2). The experiment can be described thus: Confirmatory qHTS for agonist of cAMP-regulated guanine nucleotide exchange factor 4 (EPAC2) (AID 1645884).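 Also: nucleotide exchange releases bodipy-GDP from Rap1 and this lowers its fluorescence; % is scaled to controls: 0 for no effect and ±100 for the full control effect; nearly all actives have a fitted effect of over 65% in size.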
For experiment [17], the target named is Glutathione peroxidase 1 (Homo sapiens) (UniProt P07203). The experiment can be described thus: Primary qHTS Assay for Inhibitors of Recombinant Selenoprotein Glutathione Peroxidase 1 (GPX1) (AID 1845191). Also: % is scaled to controls: 0 for no effect and ±100 for the full control effect; nearly all actives have a fitted effect of over 65% in size. An outline of the steps:
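Recombinant GPX1 (10 nM final) was preincubated with compound for 30 min at room temperature, then reacted with 1 mM GSH, 0.5 mM CHP, 0.5 mM NADPH and 100 nM glutathione reductase; NADPH fluorescence (340/450 nm) was read at 0 and 15 min.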

Experiment [18] has as its target Phospholipid hydroperoxide glutathione peroxidase GPX4 (Homo sapiens) (UniProt P36969). The experiment can be described thus: Primary qHTS Assay for Inhibitors of Recombinant Selenoprotein Glutathione Peroxidase 4 (GPX4) (AID 1845192). Also: potency is read from the fitted curve at half-maximal effect; nearly all actives have a fitted effect of over 65% in size. The settings on record: outcome: dose series up to 50 µM unless noted. Put shortly: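 GR-coupled readout: 100 nM GR, 1 mM GSH, 0.5 mM NADPH; NADPH fluorescence (ex 340/em 450 nm) read at t=0 and after 15 min RT. GPX4 200 nM, preincubated 30 min with compound; substrate 0.5 mM CHP.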

The nature of experiment [19]: ZIKV-mCherry secondary qHTS for Zika virus inhibitors (AID 1347158). Also: top concentration of the series differs between compounds. An outline of the steps: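 Vero cells, 5,000/well, plated overnight at 37 °C, then compound added and infected with recombinant ZIKV-mCherry at MOI 1 for 48-72 h. PFA-fixed, Hoechst nuclear stain, high-content imaging; cells with mCherry intensity above 450 RFU scored infected, reported as percent infection.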

For experiment [20], the system named is Zika virus NS2B-NS3 protease (linked). Description: 384 well plate NINDS AMC confirmatory qHTS for Zika virus inhibitors (AID 1347163). Also: potency is read from the fitted curve at half-maximal effect; nearly all actives have a fitted effect of over 50% in size. Put shortly: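 Linked protease 5/30/60 nM final; cpds up to 1 mM final, ~15 min preinc. Substrate Ac-VKTGKR-AMC 30 microM final. RT, dark, 25 min; FI ex 355/em 460; normalized to no-enzyme/no-inhibitor ctrls.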

Molecules are shown by their SMILES. Inconclusive results are not listed. The source made the active and inactive calls. Unless noted, calls follow the shape of the dose curve; as a rule, active = well fitted curve in the direction sought with a large enough effect; inconclusive = small, poorly fitted or top-dose-only effect, or another doubt; inactive = no such curve, though single readings can be large; an effect the other way counts as inactive or inconclusive.

Sequence of Glutathione peroxidase 1 (Homo sapiens) (P07203 whole entry, looked up): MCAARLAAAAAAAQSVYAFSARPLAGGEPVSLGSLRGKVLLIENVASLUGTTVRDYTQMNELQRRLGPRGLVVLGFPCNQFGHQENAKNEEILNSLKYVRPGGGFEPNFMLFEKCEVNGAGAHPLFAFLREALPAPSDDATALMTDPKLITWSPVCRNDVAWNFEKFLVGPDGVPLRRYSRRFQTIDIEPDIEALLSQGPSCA
Sequence of Phospholipid hydroperoxide glutathione peroxidase GPX4 (Homo sapiens) (P36969 whole entry, looked up): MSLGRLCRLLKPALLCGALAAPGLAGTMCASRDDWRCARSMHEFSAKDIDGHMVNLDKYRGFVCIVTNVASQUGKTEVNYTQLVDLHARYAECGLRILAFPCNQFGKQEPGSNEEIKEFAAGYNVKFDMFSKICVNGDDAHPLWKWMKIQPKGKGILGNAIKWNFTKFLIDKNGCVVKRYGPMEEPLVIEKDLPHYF
Sequence of Cytochrome P450 2D6 (Homo sapiens) (P10635 whole entry, looked up): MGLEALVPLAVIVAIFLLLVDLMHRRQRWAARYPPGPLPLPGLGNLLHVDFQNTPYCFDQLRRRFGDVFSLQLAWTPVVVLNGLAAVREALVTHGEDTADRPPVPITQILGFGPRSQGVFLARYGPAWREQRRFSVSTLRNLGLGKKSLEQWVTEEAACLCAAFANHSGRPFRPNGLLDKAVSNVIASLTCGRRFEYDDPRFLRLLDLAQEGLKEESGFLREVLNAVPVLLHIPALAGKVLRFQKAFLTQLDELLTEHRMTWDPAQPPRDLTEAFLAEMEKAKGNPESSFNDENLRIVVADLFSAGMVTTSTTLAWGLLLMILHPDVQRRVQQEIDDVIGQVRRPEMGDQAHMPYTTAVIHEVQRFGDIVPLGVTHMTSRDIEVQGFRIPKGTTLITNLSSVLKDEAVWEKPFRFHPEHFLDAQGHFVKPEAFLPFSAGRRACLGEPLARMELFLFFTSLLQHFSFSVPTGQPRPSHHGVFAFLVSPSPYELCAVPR
Sequence of Cytochrome P450 2C9 (Homo sapiens) (P11712 whole entry, looked up): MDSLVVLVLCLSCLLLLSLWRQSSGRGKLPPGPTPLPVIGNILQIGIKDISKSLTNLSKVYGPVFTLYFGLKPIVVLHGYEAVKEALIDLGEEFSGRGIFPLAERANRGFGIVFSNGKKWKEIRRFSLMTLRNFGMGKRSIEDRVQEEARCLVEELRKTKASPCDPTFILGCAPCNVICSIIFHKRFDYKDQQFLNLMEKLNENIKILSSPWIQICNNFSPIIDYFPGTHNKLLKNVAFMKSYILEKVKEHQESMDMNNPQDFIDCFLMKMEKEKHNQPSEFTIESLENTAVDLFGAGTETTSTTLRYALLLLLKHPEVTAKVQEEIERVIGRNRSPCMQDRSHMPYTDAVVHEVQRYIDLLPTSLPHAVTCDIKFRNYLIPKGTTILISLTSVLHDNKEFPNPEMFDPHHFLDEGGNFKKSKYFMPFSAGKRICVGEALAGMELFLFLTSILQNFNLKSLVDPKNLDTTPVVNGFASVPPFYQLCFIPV
Sequence of Rap guanine nucleotide exchange factor 4 (Homo sapiens) (Q8WZA2 whole entry, looked up): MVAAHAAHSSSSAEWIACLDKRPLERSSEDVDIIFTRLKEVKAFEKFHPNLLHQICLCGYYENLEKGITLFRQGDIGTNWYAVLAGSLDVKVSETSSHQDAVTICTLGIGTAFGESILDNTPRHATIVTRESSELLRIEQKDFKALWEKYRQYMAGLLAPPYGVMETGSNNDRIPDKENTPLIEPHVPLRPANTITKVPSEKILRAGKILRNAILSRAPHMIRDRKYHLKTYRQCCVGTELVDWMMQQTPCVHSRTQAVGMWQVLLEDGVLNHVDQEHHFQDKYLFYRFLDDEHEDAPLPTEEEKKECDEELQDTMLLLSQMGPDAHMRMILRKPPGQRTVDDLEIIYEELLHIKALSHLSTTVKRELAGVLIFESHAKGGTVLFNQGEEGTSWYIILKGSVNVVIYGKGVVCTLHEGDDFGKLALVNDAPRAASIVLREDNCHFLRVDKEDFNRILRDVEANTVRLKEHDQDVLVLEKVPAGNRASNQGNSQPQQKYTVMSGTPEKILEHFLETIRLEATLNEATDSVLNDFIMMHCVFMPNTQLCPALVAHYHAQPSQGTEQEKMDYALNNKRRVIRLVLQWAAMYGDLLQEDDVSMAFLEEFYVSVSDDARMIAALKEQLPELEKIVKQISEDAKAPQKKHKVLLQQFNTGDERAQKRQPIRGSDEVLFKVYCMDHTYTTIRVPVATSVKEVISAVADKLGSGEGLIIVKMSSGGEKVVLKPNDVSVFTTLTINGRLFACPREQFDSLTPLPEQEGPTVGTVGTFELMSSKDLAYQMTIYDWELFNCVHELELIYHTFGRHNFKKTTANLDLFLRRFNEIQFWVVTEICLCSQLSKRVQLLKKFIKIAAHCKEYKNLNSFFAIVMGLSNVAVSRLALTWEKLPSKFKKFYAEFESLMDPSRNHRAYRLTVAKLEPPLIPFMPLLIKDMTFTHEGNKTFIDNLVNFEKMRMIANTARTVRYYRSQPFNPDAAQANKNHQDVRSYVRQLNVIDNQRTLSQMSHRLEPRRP

In the case of `CCn1c(=O)n(C2=C(CO)CN(CC3CCCCCCC3)CC2)c2ccccc21`, the Potency entry in experiment [1] was “inactive”.
Take `C[C@@](N)(C(=O)O)[C@@H]1C[C@@H]1C(=O)O`: the Potency result in experiment [1] was “inactive”.
As for `COc1ccccc1-c1ccnc(N[C@H]2CO[C@H]3[C@@H]2OC[C@@H]3NS(=O)(=O)c2ccc3ccccc3c2)n1`, the Potency entry in experiment [2] and in experiment [3] was “inactive” each time. Further, the Potency in experiment [4] is 16.5 µM (active).
Consider `CCOc1nc2cccc(C(=O)OC(C)OC(=O)OC3CCCCC3)c2n1Cc1ccc(-c2ccccc2-c2nn[nH]n2)cc1` (centres undefined), for which the compound was classed as inactive in experiment [5], in experiment [15] and in [16]. For the same compound, the Potency was 7.94 µM (active) in experiment [6]; 22.4 µM (active) in [7]; 12.1 µM (active) in experiment [2]; 17.1 µM (active) in [3]; 1.24 µM (active) in [8]; 12.6 µM (active) in [9]. Besides, the Potency was 14.7 µM (active) in experiment [4], 13.5 µM (active) in [13], 4.77 µM (active) in experiment [14] and 7.94 µM (active) in [18]. Besides, the values for the max response in [6] (measured here: cell count channel max response) and in experiment [6] (measured here: lipid channel max response) were -28.3% and -78.8%, respectively. Besides, the Potency entry in experiment [10], in experiment [11], in experiment [12] and in [17] was “inactive” throughout.
Turning to `O=C(O)C1CC(CCCP(=O)(O)O)CCN1` (centres undefined), the Potency result in experiment [1] is “inactive”.
The same measure, in the same setting: under `NC(=NCc1ccc(Cl)cc1Cl)NC(=O)c1nc(Cl)c(N)nc1N` stands “inactive”.
`CO[C@H]1C[C@@H](O[C@@H]2/C(C)=C/C[C@@H]3C[C@@H](C[C@]4(CC[C@H](C)[C@@H](C5CCCCC5)O4)O3)OC(=O)[C@@H]3C=C(C)/C(=N/O)[C@H]4OC/C(=C\C=C\[C@@H]2C)[C@]43O)O[C@@H](C)[C@H]1O`: the Potency result in experiment [3], in [12] and in experiment [17] was “inactive” throughout. The Potency in [8] is 22 µM (active).
In the case of `CCCNC(=O)[C@H]1O[C@@H]1C(=O)N[C@H](C(=O)N1CCC[C@H]1C(=O)OC)[C@@H](C)CC`, in experiment [1], the Potency entry was “inactive”.
Take `CN(C)[C@@H]1C(=O)C(C(=O)NCN2CCCC2)=C(O)[C@@]2(O)C(=O)C3=C(O)c4c(O)cccc4[C@@](C)(O)[C@H]3C[C@@H]12`: the results for the Potency in experiment [3] and in experiment [8] were 9.61 µM (active) and 1.97 µM (active), respectively. Moreover, the Potency result in [10], in [11] and in [12] was “inactive” each time.
Turning to `CN(C)CCC1(c2ccc(Cl)cc2)Cc2ccccc2C(=O)O1` (centres undefined), the Potency entry in experiment [1] was “inactive”.
On the same count and under the same terms, under `CC[C@@H]1Cn2c(c3nc(-c4cc(Cl)cc(Cl)c4Cl)nc-3n(C)c2=O)N1` stands “inactive”; under `COc1ccccc1C1(O)CCN(CCCn2c3ccccc3c3ccccc32)CC1`, “inactive”; under `NC(N)=NCCNS(=O)(=O)c1cccc2cnccc12`, “inactive”.
For `Clc1ccc(-c2nn3c(COc4cc(Cl)c(OCc5nnc6sc(-c7ccc(Cl)cc7)nn56)cc4Cl)nnc3s2)cc1`, the figures for the Potency in experiment [2], in experiment [20] and in [9] were 20 µM (active), 14.1 µM (active) and 28.2 µM (active), respectively. Also, the Potency result in experiment [19] is “inactive”.

The values above are taken from PubChem BioAssay (NCATS).
